CHX counter: affects cycloheximide protein synthesis inhibition readout, counter-screen; hit rate 12% among 300,000; max response, %; cell reporter, cycloheximide protein synthesis inhibition counterscreen; AID 2314; in the data active = max response mostly above about 13%, no sharp cut-off; inactive = mostly below about 14%; also: read at 38.3 µM for the half of the compounds with a filed dose; 0% is about no effect
HCMV antiviral: human cytomegalovirus inhibition | activity change, negative = inhibition, % at 57.5 µM | hit rate 4.5% among 410,000 | HFF cells, HCMV-luciferase reporter, 72 h; stronger effect = lower value; in the data active = activity change below about -60%; inconclusive = no clear call, values can overlap the other calls; inactive = above about -39%; also: % is scaled to controls: 0 for no effect and ±100 for the full control effect
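Steps: HFFs plated, 16 h 37C; compounds added; HCMV-luciferase added to MOI 1 PFU/cell; 72 h 37C; OneGlo reagent, 5 min room temperature; luminescence read, normalized to controls.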
Shiga toxin inh: blocks Shiga toxin action in Vero cells; hit rate 9.2% among 290,000; Vero cells, Shiga toxin protein synthesis inhibition reporter; AID 2315; inhibition, % at 38.7 µM; in the data active = inhibition mostly above about 28%, no sharp cut-off; inactive = mostly below about 43%; also: 0% is about no effect
Pf growth 96h: P. falciparum growth inhibition at 96 hours; P. falciparum luciferase reporter growth, 96 h; Potency, µM (titrated, usually from 28.7 µM), for the others: at the top dose activity change, negative = inhibition, actives largely listed as inhibitors; hit rate 6.9% among 320,000; AID 504834; also: potency is read from the fitted curve at half-maximal effect; % is scaled to controls: 0 for no effect and ±100 for the full control effect
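Delayed-death screen, second-generation endpoint: infected erythrocytes, 2% hematocrit, 0.05% parasitemia final; 96 hours at 37 C, 5% CO2; luciferase detection reagent; luminescence decrease equals reduced growth.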
Pf growth 48h: inhibits P. falciparum growth in the first generation, 48 h | hit rate 5.9% among 310,000 | P. falciparum luciferase growth in erythrocytes, 48 h | Potency, µM (series often up to 28.7 µM), for the others: top-dose activity change, negative = inhibition, most hits filed as inhibitors | AID 504832; also: potency is read from the fitted curve at half-maximal effect; % is scaled to controls: 0 for no effect and ±100 for the full control effect
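Here the parasites carry a stable luciferase gene and grow inside erythrocytes in Albumax-based RPMI medium with compound for one erythrocytic cycle. Activity is scored as loss of luminescent signal.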
An asterisk follows results filed as active; ? = inconclusive; / = no result shown; ! = repeats disagree; [ ] = dose if it differs, or a comment. The list is not random: actives were taken first. Their share in the collection is about 20%. Unless noted, calls follow the shape of the dose curve; as a rule, active = well fitted inhibition curve with a large enough effect; inconclusive = small, poorly fitted or top-dose-only effect, or another doubt; inactive = no such curve, though single readings can be large or run the other way.

SMILES	CHX counter	HCMV antiviral	Shiga toxin inh	Pf growth 96h	Pf growth 48h
CCS(=O)(=O)N1N=C(c2cccc(NS(C)(=O)=O)c2)CC1c1ccccc1 (configuration not stated)	3	-13	11	7%	3%
CCOC(=O)c1ccc(N2C(=O)C=CC2=O)cc1	7	/	-12	/	22%
CN(CC(=O)Nc1ccc(Cl)c(C(F)(F)F)c1)S(=O)(=O)c1cnc[nH]1	/	-4	/	/	/
Cc1ccc(C)c2sc(N3CCN(C(=O)C(C)(C)C)CC3)nc12	/	-8	/	/	/
O=C(Nc1ccccc1C(=O)Nc1ccccn1)c1cccc([N+](=O)[O-])c1	-2	16	-3	-1%	9%
COc1ccc(S(=O)(=O)N2CCOCC2)cc1NC(=O)Cc1sc(C)nc1-c1ccc(F)cc1	/	-23	/	?	?
COc1cc(C(=O)N(CCCN(C)C)c2nc3c(OC)cccc3s2)cc(OC)c1OC	/	-7	/	/	/
COc1cc(CO)ccc1OCc1nnnn1-c1ccc(C)cc1	-3	-63*	0	?	0%
Cc1ccc(-c2nnc(CCC(=O)NCC3C4CC5CC(C4)CC3C5)o2)s1 (configuration not stated)	52*	152	103*	-1%	?
N#C/C(=C\c1cn(CCOc2ccccc2)c2ccccc12)C(=O)NCC1CCCO1 (configuration not stated)	29*	-9	-25	?	9.3µM*
CN1CCN(C2Cc3ccc(F)cc3Sc3cc(F)c(Cl)cc32)CC1 (configuration not stated)	/	-95*	/	/	/
O=C1c2ccccc2C(=O)C2OC12 (configuration not stated)	-1	/	24	11%	3%
NC(=O)c1c(NC(=O)c2ccccc2Cl)sc2c1CCC2	38*	28	51*	?	51%
O=C(NCCCc1nc2ccccc2n1Cc1ccc(Cl)cc1)C1CCCCC1	/	-10	/	/	/
Cc1sc(NC(=O)c2cccs2)nc1-c1ccccc1	34*	114	97	-21%	39%
CCN(C(=O)CN(C)S(=O)(=O)c1ccc2c(c1)n(C)c(=O)c(=O)n2C)c1cccc(C)c1	/	-25	/	/	/
CCSc1nc(-c2ccccc2)nc2c1Cc1c(CO)cnc(C)c1O2	/	-31	/	/	/
CC(=O)Nc1ccccc1NC(=O)c1ccc(C)cc1C	-3	-63*	-5	?	3%
COC(=O)C1=C(C)Nc2ncnn2C1c1ccc(C)o1 (configuration not stated)	-4	5	9	10µM*	-13%
CCOc1ccc(N2C(=O)CC(N3CCN(c4ccc(Cl)cc4)CC3)C2=O)cc1 (configuration not stated)	2	5	-18	3.3µM*	1%
Cc1cn(-c2cc(C(=O)Nc3ccc(C)c(NC(=O)C(=O)c4c[nH]c5ccccc45)c3)cc(C(F)(F)F)c2)cn1	-5	?	-2	?	1µM*
CC1CCCCN1C(=O)COC(=O)Cc1c[nH]c2ccccc12 (configuration not stated)	/	-27	/	/	/
CCc1nnc(N/N=C/c2cc(C)c(C)cc2C)n1N	-2	17	10	?	-19%
CCOCCCNC(=O)CSc1nc2nc(C)c(Cc3ccccc3)c(C)n2n1	9	-24	3	4.7µM*	1%
CC(=O)Nc1ccc(C2(c3ccc(NC(C)=O)cc3)C(=O)Nc3ccccc32)cc1	4	-13	13	?	-2%
SMILES	CHX counter	HCMV antiviral	Shiga toxin inh	Pf growth 96h	Pf growth 48h
C/C(=N/N1CCN(Cc2ccccc2)CC1)c1ccc(Br)cc1	-3	-21	20	37%	-6%
COc1ccc(CNC(=O)CCc2c(C)nc3nc(CNC(=O)OC(C)(C)C)nn3c2C)cc1	/	-15	/	/	/
S=c1nc(NCCc2ccccc2Cl)c2ccccc2[nH]1	26*	35	31	-7%	-36%
COc1ccc(NC(=O)CNc2cccc(C#N)c2)cc1Cl	10	-33	1	-21%	10%
CCOc1ccccc1NC(=O)NNC(=O)c1ccc2ccccc2c1	-2	-27	-3	38%	-17%
C/C(=N\NC(=S)NC1CCCCC1)c1c(F)cccc1F	16	-79*	31	10µM*	-15%
COc1ccc(N(CC(=O)N/N=C/c2ccc(-c3ccc([N+](=O)[O-])cc3)o2)S(=O)(=O)c2ccc(C)cc2)cc1Cl	2	-33	-13	?	?
CCCC(=O)Nc1ccc2nc(SCCOc3ccccc3)sc2c1	/	-60*	/	/	/
C[n+]1cn(/N=C/c2ccccc2)c2ccccc21	8	45	23	13µM*	?
O=C(CC(=O)N/N=C/c1ccccc1)NCc1ccccc1	-2	?	-5	10µM*	0%
CCN1/C(=C\c2ccc3cc(C)ccc3[n+]2CC)Sc2cc(C)c(C)cc21	4	-97*	2	31%	5.2µM*
COc1ccc(-c2nc3ccc(C)cn3c2Cc2ccc(C)cc2)cc1OC	/	-9	/	/	/
COCCCNC(=S)N1CCN(c2ccc([N+](=O)[O-])cc2)CC1	-5	?	-7	-26%	6.6µM*
O=C(CSc1nc(=O)[nH]c2c1CCCC2)NCc1ccccc1	/	2	/	/	/
COC(/C(=N/O)c1ccc(Cl)cc1)c1ccccc1 (configuration not stated)	33*	-94*	50*	2.3µM*	2.1µM*
O=C1NC(=O)/C(=C\c2ccc(OCc3cnc(Cl)s3)cc2)S1	-3	-3	-4	20%	52%
N#C/C(=C(O)\C=C\c1ccccc1)c1nc2ccccc2[nH]1	-2	-14	13	28%	15%
CC(Oc1ccc(Cl)cc1Cl)c1nc(-c2ccc(NC(=O)c3ccco3)cc2)no1 (configuration not stated)	71*	-93*	113*	0.93µM*	/
Fc1ccc(-c2nc3ccccc3[nH]2)cc1	35*	12	115*	35%	48%
COC(=O)c1ccccc1NC1=C/C(=N\S(=O)(=O)c2ccc(C(=O)O)cc2)c2ccccc2C1=O	3	/	17	13%	1.5µM*
Brc1cccc(OCCCCn2cncn2)c1	9	52	14	5%	15%
CCCC(=O)NC(c1cccs1)c1cc([N+](=O)[O-])c2cccnc2c1O (configuration not stated)	-1	-99*	15	147%	?
Cc1ccc(OCc2nnc(SCc3cc(=O)[nH]c4ccccc34)n2-c2ccccc2)cc1	4	-18	-5	5.9µM*	?

Screening data as filed in PubChem.
